Source: PubChem
This is a sample that favours compounds with a hit; in the whole collection about 18% have one here.
TDP1 cell noCPT: qHTS for Inhibitors of human tyrosyl-DNA phosphodiesterase 1 (TDP1): qHTS in cells in absence of CPT; DT40 Tdp1-/- hTDP1 cells, no CPT, ATP luminescence, 48 h; Potency, µM (highest dose often 46.2 µM), for inactives: at the highest dose activity change, negative = growth inhibition, hits mostly inhibitors; hit rate 15% among 420,000; also: nearly all actives have a fitted effect of over 55% in size
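A cellular qHTS used chicken DT40 cells lacking endogenous Tdp1 but carrying stably transfected human TDP1. Compounds were applied without camptothecin, and cell growth kinetics were judged by ATP-dependent luminescence after ≥48 hr.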
PLK1 PBD block: qHTS for Inhibitors of PLK1-PDB (polo-like kinase 1 - polo-box domain): Primary Screen; Serine/threonine-protein kinase PLK1 (Homo sapiens), P53350; Plk1 PBD binding of FITC phosphopeptide, fluorescence polarization; Potency, µM, without a hit: max response, negative = inhibition, hits mostly inhibitors; hit rate 2.8% among 360,000; AID 720504, 2013; also: series mostly up to about 57 µM; nearly all actives have a fitted effect of over 65% in size
TDP1 inh: qHTS Assay for Inhibitors of Tyrosyl-DNA Phosphodiesterase (TDP1). recombinant TDP1, AlphaScreen DNA substrate cleavage. Tyrosyl-DNA phosphodiesterase 1 (Homo sapiens), Q9NUW8. Potency, µM (doses to about 130 µM), inactives show top-dose activity change, negative = inhibition, hits mostly inhibitors. hit rate 0.28% among 350,000; also: nearly all actives have a fitted effect of over 40% in size
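Signal: AlphaScreen proximity between streptavidin donor and anti-FITC acceptor beads on intact substrate. Reaction: Tdp1 1 nM, substrate 15 nM final, 5 min RT after 15 min compound preincubation.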
DT40 TDP1 CPT: qHTS for Inhibitors of human tyrosyl-DNA phosphodiesterase 1 (TDP1): qHTS in cells in presence of CPT; chicken DT40 Tdp1-/-;hTDP1 cells + 20 nM CPT, ATP luminescence, 48 h; Potency, µM (doses to about 46.2 µM), for the others: top-dose activity change, negative = growth inhibition, actives largely listed as inhibitors; hit rate 12% among 420,000; also: nearly all actives have a fitted effect of over 55% in size
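Cell growth measured by CellTiter-Glo luminescence after a minimum 48 h, 37 C compound exposure with 20 nM CPT in Tdp1-knockout DT40 cells stably expressing hTDP1, seeded 400/well; qHTS titration format.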
GCN5L2 inh: qHTS Assay for Inhibitors of GCN5L2; Histone acetyltransferase KAT2A (Homo sapiens), Q92830; GCN5L2 HAT assay, ThioGlo1 CoA-SH fluorescence; Potency, µM (titrated, usually from 58.9 µM), for the others: top-dose activity change, negative = inhibition, most hits filed as inhibitors; hit rate 0.21% among 390,000; AID 504327, 2011
Target sequence (Q92830 whole entry, looked up): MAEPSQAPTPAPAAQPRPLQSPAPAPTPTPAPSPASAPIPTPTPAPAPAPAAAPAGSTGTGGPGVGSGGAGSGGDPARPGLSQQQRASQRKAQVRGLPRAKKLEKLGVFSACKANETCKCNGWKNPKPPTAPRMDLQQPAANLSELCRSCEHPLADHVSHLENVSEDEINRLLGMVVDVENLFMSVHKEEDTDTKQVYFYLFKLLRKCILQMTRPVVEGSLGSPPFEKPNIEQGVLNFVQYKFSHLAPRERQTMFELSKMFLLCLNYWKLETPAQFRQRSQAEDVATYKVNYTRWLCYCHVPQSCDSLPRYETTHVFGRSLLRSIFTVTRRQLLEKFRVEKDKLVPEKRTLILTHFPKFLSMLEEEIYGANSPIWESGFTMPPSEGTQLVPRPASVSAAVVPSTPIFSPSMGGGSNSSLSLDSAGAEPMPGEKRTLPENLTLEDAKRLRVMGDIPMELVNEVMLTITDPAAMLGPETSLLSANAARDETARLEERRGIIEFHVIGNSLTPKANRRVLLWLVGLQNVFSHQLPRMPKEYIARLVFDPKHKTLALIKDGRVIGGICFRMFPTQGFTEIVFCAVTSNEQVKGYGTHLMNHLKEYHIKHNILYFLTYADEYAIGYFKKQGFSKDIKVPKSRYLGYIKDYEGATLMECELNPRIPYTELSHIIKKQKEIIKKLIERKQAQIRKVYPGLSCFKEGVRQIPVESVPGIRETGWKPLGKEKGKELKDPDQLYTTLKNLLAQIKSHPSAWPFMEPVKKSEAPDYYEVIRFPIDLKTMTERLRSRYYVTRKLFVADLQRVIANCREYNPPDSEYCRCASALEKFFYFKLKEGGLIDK
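GCN5L2 (20nM final) in 50mM HEPES, 0.1mM EDTA pH 7.5, 0.01% Tween-20 was preincubated 15 min at room temperature with compound, then given ThioGlo1 (50uM), H3(1-25) peptide (75uM) and acetyl-CoA (70uM); CoA-thiol fluorescence (Ex340/Em540) was read at 0 and 20 min.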
VDR inhibitor: Inhibitors of the vitamin D receptor (VDR): qHTS; VDR-SRC2-3 peptide fluorescence polarization, 2 h; hit rate 0.93% among 400,000; Potency, µM, inactives show max response, negative = inhibition, hits mostly inhibitors
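Compounds are added to VDR with labelled SRC2-3 coactivator peptide and held 2 h at room temperature. Inhibition of the VDR–peptide interaction is then read as a change in fluorescence polarization.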
* = called active by the depositor; ? = inconclusive; . = no result shown; [ ] = remark or other dose. Calls follow the shape of the dose curve; as a rule, active = well fitted curve in the direction sought with a large enough effect; inconclusive = small, poorly fitted or top-dose-only effect, or another doubt; inactive = no such curve, though single readings can be large; an effect the other way counts as inactive or inconclusive. % is scaled to controls: 0 for no effect and ±100 for the full control effect; potency is read from the fitted curve at half-maximal effect.

SMILES	TDP1 cell noCPT	PLK1 PBD block	TDP1 inh	DT40 TDP1 CPT	GCN5L2 inh	VDR inhibitor
CC(c1ccco1)N(C(=O)C12CC3CC(CC(C)(C3)C1)C2)c1ccccn1 (stereo not given)	21µM*	3%	10%	16µM*	-4%	12%
CC1CCN(S(=O)(=O)c2ccc3nc(N4CCN(c5ccc(F)cc5)CC4)ccc3c2)CC1	-23%	.	0%	-2%	7%	8%
COc1ccc(CN(C(=O)CCC(=O)Nc2cc(C)on2)C(C(=O)NC(C)(C)C)c2cccc(OC)c2OC)cc1 (stereo not given)	-3%	0%	0%	-21%	1%	-7%
CC1=C(C(=O)Nc2nc3ccccc3s2)C(c2ccco2)C(C#N)=C(SCC(=O)NC2CCCCC2)N1 (stereo not given)	21µM*	-2%	2%	13µM*	-24%	-2%
Cn1c(=O)c2c(ncn2CC(O)CNc2ccc(F)cc2)n(C)c1=O (stereo not given)	-20%	5%	4%	-19%	-6%	-21%
COc1ccc(NC(=O)CN2CCN(C3c4ccccc4-c4ccccc43)CC2)c(OC)c1	26µM*	-11%	5%	?	-3%	-11%
Cc1ccc(Cl)cc1-c1cc(C(=O)NCc2cc(C(F)(F)F)cc(C(F)(F)F)c2)[nH]n1	21µM*	4%	.	?	.	.
O=C(O)c1ccc(S(=O)(=O)c2ccc3c(c2)C(=O)N(c2ccccc2[N+](=O)[O-])C3=O)cc1	-11%	-8%	1%	-2%	?	-27%
Cc1ccc(/C=c2\sc3nc(-c4cccs4)nn3c2=O)o1	?	-2%	-8%	-27%	?	35µM*
COc1c(C)cc(C(O)c2ncc(-c3ccccc3Cl)[nH]2)cc1C (stereo not given)	?	6%	.	-25%	.	.
CC1CCC2C(=O)N(c3ccc(C(=O)Oc4cccc5cccnc45)cc3)C(=O)C2C1 (stereo not given)	0.65µM*	0%	-5%	0.73µM*	0%	-2%
Cc1c(Cl)cccc1N=c1c([N+](=O)[O-])nn(-c2ccccc2)n1O	0%	1%	4%	-13%	-1%	4%
CN(C)c1ccc(/C=C/c2cc(N(C)C)nc3ccccc23)cc1	0.89µM*	.	.	1µM*	.	.
CC(C)(C)c1ccc(-n2ncc3c2CCCC3NC(=O)c2ccncc2)cc1 (stereo not given)	10µM*	-2%	.	12µM*	.	-6%
Cc1ccc(N(C)C(=O)Cn2cc(S(=O)(=O)N3CCCC3)c(S(=O)(=O)N3CCCC3)c2)cc1	-16%	.	-2%	1%	1%	-2%
COc1ccccc1Nc1nn2c(=O)c3ccc(C(=O)NC4CCCCC4)cc3nc2s1	3.7µM*	.	3%	2.3µM*	0%	4%
CC1CCCCN1C(=O)CSc1nc2ccccc2nc1Cc1ccc(Cl)cc1 (stereo not given)	?	.	3%	18µM*	-12%	5%
CC1(C(=O)Nc2cnc3ccccc3c2)CCN1C(=O)CC(c1ccccc1)c1ccccc1 (stereo not given)	16µM*	2%	.	?	.	.
CCCCn1c(SCc2nc3ccccc3s2)nc2cc(S(N)(=O)=O)ccc21	16µM*	-1%	7%	16µM*	?	17%
Nc1ccccc1-n1cccc1	4%	-3%	1%	0%	-3%	-13%
Cc1cc(Br)ccc1NC(=O)c1sc2ncnc(N3CCN(c4ccccn4)CC3)c2c1C	2.6µM*	1%	1%	10µM*	-14%	-5%
COc1ccc(CN2CCCC(c3nc(C)ncc3-c3ccc(F)cc3)C2)c(OC)c1OC (stereo not given)	?	.	.	12µM*	.	.
CC(C)CC[n+]1ccccc1/C=C/c1ccc(N(C)C)cc1	0.026µM*	30%	.	0.018µM*	-5%	-15%
Cc1ccccc1-c1cnc(C(O)c2ccc(Cl)c(F)c2)[nH]1 (stereo not given)	-23%	-9%	.	29µM*	.	.
COc1ccccc1C1=Nn2c(nnc2-c2ccccc2O)SC1	.	.	11%	.	.	.
SMILES	TDP1 cell noCPT	PLK1 PBD block	TDP1 inh	DT40 TDP1 CPT	GCN5L2 inh	VDR inhibitor
CSc1nc(C(=O)NCc2nc(-c3cccc(NC(=O)c4ccccn4)c3)oc2C)cs1	?	.	.	10%[9.04 µM]	.	.
COc1ccc(Cc2nnc(NCCO)[nH]c2=O)cc1OC	8.2µM*	6µM*	.	16µM*	7%	?
FC(F)(F)c1nc(NCc2cccnc2)c2ccccc2n1	23µM*	8%	3%	?	-2%	-13%
Nc1nc(NCc2ccc(Cl)cc2)c2[nH]cnc2n1	?	.	2%	?	.	-4%
CCOC(=O)C1CCN(C(=O)c2cc3c(C)cc(C)cc3[nH]2)CC1	?	-8%	.	-20%	-10%	-3%
CCOC(=O)CSc1nnc2n(C3CCCCC3)c(=O)c3c4c(sc3n12)CCCC4	?	3%	7%	?	-8%	6%
CCN(CC)S(=O)(=O)c1cc(NC(=O)CCNC(=O)c2ccco2)ccc1C	?	-15%	7%	?	0%	-1%
COc1cccc(N2CCN(CC(=O)Nc3ccc(S(=O)(=O)N4CCCCCC4)cc3)CC2)c1	13µM*	2%	3%	?	-6%	12%
Cc1cccc(C)c1NC(=O)CN(C)C(=O)c1ccccc1OCc1ccc(F)cc1	-21%	1%	.	-12%	-21%	-8%
CC(C)n1cc(CN2CCN(C)C(CCO)C2)c2ccccc21 (stereo not given)	-29%	2%	.	?	-1%	-5%
O=[N+]([O-])c1cccc(S(=O)(=O)NCCc2ccccc2)c1	-1%	-3%	9%	-4%	0%	?
CCOC(=O)CCN(c1ccccc1)S(=O)(=O)c1cc(-c2cc(C)no2)ccc1C	?	.	3%	?	-1%	7%
O=C(NC1CC1)C1=C[C@@H](c2c[nH]c3ccccc23)C[C@@H](OCc2ccc(CO)cc2)O1	-5%	-22%	6%	?	-2%	-11%
Cc1cc(CNC(=O)Cc2ccccc2)c2ccccc2n1	?	-13%	6%	?	0%	-3%
